PrPC TRFRET: reduces human prion protein on the cell surface | P04156 | cell surface PrPC, TR-FRET read-out | inhibition, % at 13.8 µM | 370,000 compounds, 0.43% hits | AID 720596; in the data active = inhibition above about 24%; note: 0% = median of the test wells and 100% = reference compound wells
PfHsp40 rescue: compounds rescuing yeast from Plasmodium falciparum HSP40 toxicity; growth rescue, % at 12.5 µM; 340,000 compounds, 0.68% hits; AID 504582; S. cerevisiae expressing PfHsp40, growth rescue, ATP luminescence; in the data active = growth rescue above about 28%, passing the limit was not always enough;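 note: yeast W303a lacking pdr1 and pdr3 grown in galactose medium; growth measured after three days at 30 °C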
CCHF vOTU inh-1: CCHFV vOTU protease inhibition; 370,000 compounds, 0.55% hits; Pep-AMC fluorescence; inhibition, % at 11.5 µM; note: 0% = vehicle wells with enzyme and 100% = no enzyme wells
Yp Topo-I inh: inhibitors of Yersinia pestis topoisomerase I; Y. pestis Topo-I cleavage product accumulation, plate reader; activity, % at 10 µM; 360,000 compounds, 0.064% hits; AID 504884; in the data active = activity above about 50%, passing the limit was not always enough
BJeLR viability: kills HRASV12-expressing BJeLR cells; BJeLR (HRASV12) viability, CellTiter-Glo ATP luminescence, 48 h; inhibition, % (no concentration beside the values); 300,000 compounds, 0.17% hits; in the data active = inhibition above about 50%
PrP UTR inh: suppresses PrP 5' UTR mRNA reporter expression | inhibition, % (concentration not given with the values) | 340,000 compounds, 0.35% hits | cell-based PrP 5' UTR mRNA reporter, plate reader; in the data active = inhibition above about 52%; note: 0 = median of the neutral control wells
CCHF vOTU inh-2: CCHFV vOTU protease inhibition, confirmation; shares compounds with CCHF vOTU inh-1; Recombinant CCHFV vOTU, Pep-AMC fluorescence; inhibition, % at 11.5 µM; 1,900 compounds, 17% hits; AID 686976
PrPC TRFRET cf: cell surface PrPC inhibition, TR-FRET confirmation; 1,500 compounds, 65% hits; shares compounds with PrPC TRFRET; inhibition, % at 13.8 µM; cell surface PrPC level; in the data active = inhibition above about 25%
LD9 cytotox: counter-screen for PrPc inhibitors: cytotoxicity in LD9 cells; shares compounds with PrPC TRFRET; luminescence viability; inhibition, % at 13.8 µM; 1,500 compounds, 29% hits; in the data active = inhibition above about 9.5%
Starred values were filed as active, the others as inactive; nt = no result shown. A selection: hits, their analogues and other compounds. The true share with any hit is near 2%. Cut-off read from the data, not from the text of the source, unless noted: active = inhibition above about 30%; inactive = the rest.

SMILES	PrPC TRFRET	PfHsp40 rescue	CCHF vOTU inh-1	Yp Topo-I inh	BJeLR viability	PrP UTR inh	CCHF vOTU inh-2	others
COc1ccc(-n2c(SCC(=O)NC3CCCCCC3)nnc2-c2ccncc2)cc1	-7.9	nt	-0.1	nt	nt	nt	nt
CC1OC2CC(=O)OC2C2=C1C(=O)c1c(O)cccc1C2=O (stereo not given)	81.0*	nt	97.7*	-10.2	nt	nt	91.1*	PrPC TRFRET cf=92.7*;LD9 cytotox=98.8*
O=C1C(=O)c2ccccc2-c2ccccc21	27.0*	-2.6	113.9*	-2.9	99.6*	-45.9	96.2*	PrPC TRFRET cf=64.8*;LD9 cytotox=98.7*
Cc1ccc(NC(=O)Cn2nnc(-c3ccccc3NC(=O)c3cccs3)n2)cc1	2.6	0.8	3.5	7.8	16.6	-23.9	nt
O=C(N/N=C/c1ccccc1)c1cc(-c2ccc3c(c2)OCO3)n[nH]1	-2.7	0.7	-11.9	0.8	-7.8	-19.5	nt
COc1ccc(C(=O)N2CCCC(Nc3ccc(F)cc3)C2)cc1F (stereo not given)	-2.7	0.3	-1.6	2.5	6.0	-7.7	nt
CC1(C)OC(=O)C(=NNc2ccccc2)C(=O)O1	-0.8	-1.6	22.2	4.4	-4.0	-34.6	nt
O=c1[nH]c2cc3ccccc3cc2nc1-c1nnnn1C1CCCC1	-5.7	nt	30.2*	nt	nt	nt	11.2
CC(C)(C)C(=O)N1CCC[C@]2(CC[C@H](CCC#N)O2)C1	-6.1	nt	-3.1	nt	nt	nt	nt
O=C(O)c1ccc(N/N=C/c2ccc(-c3ccc(Br)cc3)o2)cc1	20.3	-0.3	33.1*	-9.3	-11.0	-31.6	-2.9
CCOC(=O)C1CCN(Cc2oc(CO)cc(=O)c2O)CC1	-0.8	-0.7	41.3*	-1.0	1.7	-25.1	-13.3
CC(NC(=O)Nc1ccc(O)cc1)(C(F)(F)F)C(F)(F)F	-6.4	-1.2	52.1*	1.0	2.2	-13.9	-2.4
CCc1cc2c(nc1CC)CCCN2S(=O)(=O)c1ccc(C(F)(F)F)cc1	3.0	nt	16.9	nt	nt	nt	nt
CCOC(=O)[C@@]12CCC3=C1N(CCC3)C(=O)[C@H](CC(=O)N1CCCCC1)C2	-5.5	nt	-7.2	nt	nt	nt	nt
CC(C)(C)NCCC(O)c1cc(C(F)(F)F)nc2c(C(F)(F)F)cccc12 (stereo not given)	-13.2	3.0	30.4*	-10.8	nt	-5.1	-18.4
CC(C)(C)c1ccc(S(=O)(=O)Nc2ccc(C(O)(C(F)(F)F)C(F)(F)F)cc2)cc1	25.8*	nt	48.7*	-8.2	nt	nt	10.3	PrPC TRFRET cf=4.2;LD9 cytotox=-4.4
C=Cc1cnc([N+](=O)[O-])n1C	-6.3	nt	30.4*	-3.9	nt	nt	-18.0
CCOC(=S)NC(=O)c1sc2ccccc2c1Cl	45.0*	2.8	33.9*	1.9	1.3	nt	-3.1	PrPC TRFRET cf=33.8*;LD9 cytotox=-5.9
C[C@@H]1CC2C3CC=C4C[C@@H](O)CC[C@]4(C)C3CC[C@]2(C)[C@H]1O (stereo not given in full)	0.6	-0.4	5.7	7.8	nt	-0.2	nt
Cc1oc(=O)c(NC(=O)c2ccccc2)cc1C(N)=O	0.0	-1.2	-0.6	-5.1	nt	-13.0	nt
CN1CCc2c(sc3c2c(=O)n(-c2ccccc2)c2nnc(SCc4ccccc4)n32)C1	-20.4	0.1	31.0*	3.9	1.1	-10.2	-7.1
CCOC(=O)[C@]12Cc3ccccc3[C@H]1N(C(C)C)C(=O)c1ccccc12	1.5	nt	15.3	nt	nt	nt	nt
O=C(NCc1ccc(N2CCCC2=O)cc1)c1cc(COc2c(F)cccc2F)on1	8.6	1.0	37.8*	28.3	-0.4	-21.1	-17.9
COc1ccccc1N1CCN(C(=O)C2CCN(C(=O)c3ccccc3Cl)CC2)CC1	2.3	-0.9	31.2*	17.1	-4.7	-8.3	-6.6
O=C(N/N=C/c1cc(Br)ccc1O)c1cccc(N2CCCC2=O)c1	3.0	0.5	31.6*	-4.2	3.8	9.4	-15.0
SMILES	PrPC TRFRET	PfHsp40 rescue	CCHF vOTU inh-1	Yp Topo-I inh	BJeLR viability	PrP UTR inh	CCHF vOTU inh-2	others
Cc1ccc(NC(=O)COC(=O)C2C3CC4OC(=O)C2C4C3)cc1 (stereo not given)	9.4	-1.0	39.5*	3.3	-11.3	-15.3	-22.4
CCOC(=O)CSc1nc2c(sc(=S)n2-c2ccc(CC)cc2)c(=O)[nH]1	6.8	0.6	35.3*	-2.2	-0.1	-20.2	22.7
CC(C)(C)C(=O)[C@@H]1[C@@H]2C(=O)N(C3CCCCC3)C(=O)[C@@H]2[C@H]2c3ccccc3C=CN12	-4.8	0.9	32.9*	5.7	nt	-2.8	13.2
CN(C)CCNc1ccc(CO)c2sc3ccc(O)cc3c(=O)c12	-13.4	-0.8	3.8	-11.7	nt	0.5	nt
COC(=O)C1CN(Cc2ccccc2)CCS(=O)(=O)N1Cc1cccc(Cl)c1 (stereo not given)	15.0	nt	3.2	nt	nt	nt	nt
CCc1nc2c(OCCC3CCCCC3)cccn2c1N(C)C(=O)c1ccc(OC)cc1	13.0	nt	20.6	27.9	nt	nt	nt
CC(C)N1CCCCC(NC(=O)c2ccccc2)C1=O (stereo not given)	-8.3	nt	5.8	nt	nt	nt	nt
O=C(NNc1cccc(Cl)n1)Nc1ccc(Cl)cc1	2.0	-0.4	42.1*	-1.9	1.1	-13.2	-15.9
O=C(Nc1nc(-c2ccccc2)cs1)c1ccccc1NS(=O)(=O)c1ccc(F)cc1	35.4*	6.9	37.7*	-5.4	30.8	-5.6	-2.3	PrPC TRFRET cf=29.6*;LD9 cytotox=31.6*
CCN1/C(=C/C=C/c2oc3ccc(-c4ccccc4)cc3[n+]2CC)Oc2ccc(-c3ccccc3)cc21	43.4*	129.0*	36.7*	12.1	79.7*	11.2	17.5	PrPC TRFRET cf=56.2*;LD9 cytotox=63.9*
CC(C)Cc1ccc(-c2cc3nc(NCCCn4ccnc4)ccn3n2)cc1	-3.6	nt	29.9*	33.6	nt	nt	2.3
Cn1c(=O)c2c(ncn2CC(=O)OCC(=O)c2ccc(Cl)cc2)n(C)c1=O	3.5	-1.6	-5.4	-3.6	-13.4	-21.0	nt
Cn1c(=O)c2c(ncn2CC(=O)OCC(=O)c2ccc(Br)cc2)n(C)c1=O	8.3	nt	32.3*	2.6	nt	nt	-6.1
COc1ccc2nc(N3C(=O)C(O)=C(C(=O)c4ccco4)C3c3ccc(OC)c(OC)c3)sc2c1 (stereo not given)	-4.2	nt	33.5*	18.8	nt	nt	2.2
CCCCCCCCCCCCCCCCn1cc[n+](C)c1	34.1*	2.9	39.1*	-16.8	16.3	-24.3	50.5*	PrPC TRFRET cf=49.4*;LD9 cytotox=42.2*
CCOC(=O)c1cnc(Nc2ccccc2)nc1C(F)(F)F	2.2	-1.3	34.5*	-1.7	1.5	-36.9	-3.8
COc1ccc(-c2nn3c(-c4n[nH]c5c4CCC5)nnc3s2)cc1	13.0	nt	-0.8	nt	nt	nt	nt
CCCCCCCCN1C(=O)[C@@H](CC(=O)NCCC(C)C)C[C@@]2(C(=O)OC)C1=C[C@H](C(C)(C)C)O[C@@H]2C	-3.5	nt	5.9	nt	nt	nt	nt
O=C(Nc1ccccc1)OCCN1C(=O)CCC12CCC(c1ccc(Cl)cc1)CC2 (stereo not given)	-2.1	nt	9.4	nt	nt	nt	nt
